High-throughput results as filed in PubChem.
FMDV antiviral – foot and mouth disease virus antiviral activity; AID 1159524; Potency, µM (highest dose often 57.9 µM), for the others: at the highest dose activity change, negative = inhibition, most hits filed as inhibitors; FMDV antiviral cell-based qHTS; 410,000 tested, 1.2% active; calls by dose curve; tested in HEK293T cells; also: read-out not given here; nearly all actives have a fitted effect of over 45% in size
VACV Venus inh – vaccinia inhibition (Venus reporter). Vaccinia virus Venus reporter expression, fluorescence. Potency, µM (titrated, usually from 36.5 µM), inactives show at the highest dose activity change, negative = inhibition, hits mostly inhibitors. 330,000 tested, 0.46% active. AID 720580; calls by dose curve; tested in A549 cells; also: nearly all actives have a fitted effect of over 30% in size
Marburg entry inh – inhibitors of Marburg virus binding or cell entry; Marburg virus pseudotyped entry inhibition, cell reporter; 300,000 tested, 1.8% active; Potency, µM (series often up to 37.8 µM), without a hit: top-dose activity change, negative = inhibition, most hits filed as inhibitors; calls by dose curve; tested in HEK293 cells
VACV mCherry inh – inhibitors of vaccinia virus infection (mCherry reporter signal); Vaccinia virus mCherry reporter infection, fluorescence; Potency, µM (doses to about 36.5 µM), without a hit: at the top dose activity change, negative = inhibition, hits mostly inhibitors; 310,000 tested, 0.63% active; AID 720579; calls by dose curve; tested in A549 cells; also: nearly all actives have a fitted effect of over 35% in size
Lassa entry inh – Lassa virus entry inhibition | Lassa virus pseudotype entry inhibition, cell reporter | 300,000 tested, 1.2% active | Potency, µM (doses to about 37.9 µM), inactives show at the top dose activity change, negative = inhibition, hits mostly inhibitors; calls by dose curve; tested in HEK293 cells; also: nearly all actives have a fitted effect of over 50% in size
Sm TGR block – blocks Schistosoma mansoni thioredoxin glutathione reductase; purified TGR, DTNB reduction, TNB absorbance 405 nm; Q962Y6; AID 485364; Potency, µM (highest dose often 114 µM), inactives show at the top dose activity change, negative = inhibition, most hits filed as inhibitors; 360,000 tested, 3% active; active = well fitted inhibition curve with a large enough effect; inconclusive = small, poorly fitted or top-dose-only effect; inactive = no such curve, though single readings can be large or run the other way; also: nearly all actives have a fitted effect of over 60% in size
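Kinetic colorimetric format: TGR-catalysed, NADPH-driven DTNB reduction monitored via TNB absorbance. Enzyme dispensed at 20 nM; compound exposure 15 min at room temperature before reaction start.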
An asterisk follows results filed as active; i = inactive; ? = inconclusive; nt = no result shown; [ ] = another dose, or the depositor's remark. Rows were chosen to be rich in hits. Some 5.4% of all compounds tested hit in one or more screens of this group. % is scaled to controls: 0 for no effect and ±100 for the full control effect; potency is read from the fitted curve at half-maximal effect.

SMILES	FMDV antiviral	VACV Venus inh	Marburg entry inh	VACV mCherry inh	Lassa entry inh	Sm TGR block
Cc1ccc2[nH]c3c(NCc4ccco4)ncnc3c2c1	-10%	?	10µM*	?	-28%	-28%
CCCS(=O)(=O)c1nc(S(=O)(=O)c2ccc(C)cc2)c(N2CCc3ccccc3C2)s1	20%	-6%	5%	-15%	?	25µM*
CCOc1ccc(NC(=O)CC2C(=O)N(c3cccc(C)c3)C(=O)N2Cc2cccs2)cc1 (stereo unspecified)	11%	-10%	nt	-8%	-8%[46.1 µM]	4%
COc1ccc(-n2cnnc2SCc2ncc(-c3ccccc3)o2)cc1	?	nt	4%	nt	?	?
CC1(C)CC(=O)C2=C(C1)N(c1cccc(O)c1)C1=C(C2)C(=O)CC(C)(C)C1	-10%	-12%	14%	i	?	32µM*
O=C(Nc1ccc(CN2CCOCC2)cc1)c1ccc(-c2ccc(Cl)cc2Cl)o1	?	?	?	-9%	-19%	50µM*
Cc1ccc(/C=C/c2onc(C)c2S(=O)(=O)N2CCC(C(=O)NCc3ccc(N(C)C)cc3)CC2)cc1	-9%	-8%[7.34 µM]	nt	-9%[7.34 µM]	1%[46.1 µM]	-2%
Cc1nn(Cc2ccccc2)c(C)c1/C=N/NC(=O)CNc1cccc(C(F)(F)F)c1	-25%	?	nt	-26%	nt	-2%
O=C(Cc1ccc(Cl)cc1)Nc1cccc(S(=O)(=O)Nc2ccccc2F)c1	-5%	-6%	-27%	-7%	?	?
COc1ccccc1/C=C/C=N/NC(=O)Cc1cccs1	46%	-15%	?	-20%	0.12µM*	-9%
Cc1ccc(S(=O)(=O)C2(S(=O)(=O)c3ccc(C)cc3)CC2)cc1	?	-20%	11µM*	-25%	?	-2%
C(=N\Nc1nc2ccccc2[nH]1)/c1ccccn1	10µM*	nt	nt	nt	nt	12%
CCOc1ccccc1NC(=O)C(=O)c1cc(C)n(-c2ccc(F)cc2)c1C	55%	-2%	-4%[46.1 µM]	-15%	3%[46.1 µM]	-2%
O=C(c1ccc([N+](=O)[O-])o1)N1CCN(c2nc3c(Cl)cccc3s2)CC1	?	-15%	?	-28%	?	-20%
CC(CCC(=O)OC[C@H]1O[C@H](C#Cc2ccccc2)C=C[C@H]1Oc1ccc(C)cc1)=NOC[C@@H](O)[C@H]1O[C@@H]2OC(C)(C)O[C@H]2[C@@H]1O	nt	nt	-2%[14.2 µM]	nt	1%[14.3 µM]	nt
CCCOC(=O)/C(=C\C=C\c1ccco1)NC(=O)c1ccccc1	3%	-14%	11%[46.1 µM]	?	9%	8.9µM*
CC(C)c1onc(C(=O)NC(C)c2ccccc2)c1[N+](=O)[O-] (stereo unspecified)	3%	-23%	nt	0%	nt	40µM*
Cc1nn(-c2ccccc2)c(N2CCCC2)c1/C=N/NC(=O)c1ccccc1O	0%	-16%	?	-14%	?	-5%
CCN1CCN(Cc2nc3cc(NC(=O)c4cc(OC)c(OC)c(OC)c4)ccc3n2CC)CC1	3%	2%	?	-3%	0%[46.1 µM]	-3%
CCN1CCC(O)(/C=C/c2ccc(C(C)C)cc2)C(C(=O)/C=C/c2ccc(C(C)C)cc2)C1 (stereo unspecified)	32µM*	?	?	11µM*	14µM*	nt
CCN1CCc2nc3sc(C(=O)c4ccccc4)c(N)c3cc2C1	34%	15%	?	-29%	31%[46.1 µM]	-2%
COc1ccc(-c2cc(C3CCN(CC(O)C(F)(F)F)CC3)[nH]n2)cc1 (stereo unspecified)	-1%	nt	nt	nt	nt	-3%
COc1ccccc1OCC(=O)c1[nH]c(C)c(C(C)=O)c1C	20µM*	?	?	-15%	?	1%
Cc1cc(O)c(-c2cc(O)c(C)cc2O)cc1O	?	nt	nt	nt	nt	1.3µM*
CCC1CN(Cc2cn[nH]c2-c2ccc(OC)cc2)Cc2cc(OC)ccc2O1 (stereo unspecified)	-20%	-13%	nt	-25%	nt	nt
CCOC(=O)CCCCC(=O)c1[nH]c(=O)[nH]c1C[n+]1ccccc1	nt	nt	nt	nt	nt	6.3µM*
Oc1ccccc1CN1CCCN(Cc2ccccc2O)C1	3%	nt	1.5µM*	nt	7.3µM*	-1%
O=C(NCCc1nnc2n1CCN(Cc1ccc(F)c(F)c1)CC2)c1ccoc1	-5%	-7%	nt	-9%	nt	nt
